The full data set covers some 21,000 targets. This sample favours those with the largest changes.
Compound: CC1Cc2ccccc2N1C(=O)C1CCCN(C1)C(=O)CCl (mixture of isomers) [TRIM25 ligand 11 (diastereomer mixture)]
Assay: probe-labelled cysteine peptide fold change vs DMSO (competition) (log2 fold change); higher = less target engagement (more negative = stronger competition)
Settings: THP-1, incubation time: 4 h
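Note: competitive chemoproteomic profiling in live THP-1 cells with an iodoacetamide desthiobiotin (IA-DTB) probe, comparing probe-labelled peptide intensities in compound-treated cells against DMSO-treated controls.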

Chain of UniProt Q8N1W2 (Q8N1W2 whole entry): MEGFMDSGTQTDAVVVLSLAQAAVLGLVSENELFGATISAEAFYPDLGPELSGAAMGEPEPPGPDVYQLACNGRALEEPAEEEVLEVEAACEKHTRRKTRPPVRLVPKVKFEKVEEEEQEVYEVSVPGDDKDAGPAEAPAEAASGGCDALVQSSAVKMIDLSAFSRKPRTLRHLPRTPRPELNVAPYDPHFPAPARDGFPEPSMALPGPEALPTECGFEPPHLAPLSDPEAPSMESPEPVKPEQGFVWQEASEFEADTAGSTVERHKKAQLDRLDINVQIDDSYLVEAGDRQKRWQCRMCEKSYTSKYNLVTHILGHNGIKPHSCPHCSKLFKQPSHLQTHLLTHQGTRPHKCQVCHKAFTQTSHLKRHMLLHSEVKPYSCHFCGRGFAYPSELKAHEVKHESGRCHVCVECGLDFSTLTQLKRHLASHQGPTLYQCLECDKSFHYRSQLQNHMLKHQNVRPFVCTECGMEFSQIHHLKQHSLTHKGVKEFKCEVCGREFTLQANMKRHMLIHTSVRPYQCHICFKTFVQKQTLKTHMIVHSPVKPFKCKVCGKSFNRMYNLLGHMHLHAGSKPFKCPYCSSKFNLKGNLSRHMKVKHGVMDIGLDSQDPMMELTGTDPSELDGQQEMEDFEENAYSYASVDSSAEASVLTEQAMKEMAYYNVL
Chain of UniProt Q04917 (Q04917 whole entry, looked up): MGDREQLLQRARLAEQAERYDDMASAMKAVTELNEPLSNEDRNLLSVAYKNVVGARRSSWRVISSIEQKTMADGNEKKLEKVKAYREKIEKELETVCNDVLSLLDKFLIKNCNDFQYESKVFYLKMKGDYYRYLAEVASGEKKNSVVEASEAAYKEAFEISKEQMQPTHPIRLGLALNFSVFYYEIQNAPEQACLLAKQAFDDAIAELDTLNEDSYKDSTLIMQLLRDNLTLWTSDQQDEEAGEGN
Chain of UniProt Q5VV52 (Q5VV52 whole entry, looked up): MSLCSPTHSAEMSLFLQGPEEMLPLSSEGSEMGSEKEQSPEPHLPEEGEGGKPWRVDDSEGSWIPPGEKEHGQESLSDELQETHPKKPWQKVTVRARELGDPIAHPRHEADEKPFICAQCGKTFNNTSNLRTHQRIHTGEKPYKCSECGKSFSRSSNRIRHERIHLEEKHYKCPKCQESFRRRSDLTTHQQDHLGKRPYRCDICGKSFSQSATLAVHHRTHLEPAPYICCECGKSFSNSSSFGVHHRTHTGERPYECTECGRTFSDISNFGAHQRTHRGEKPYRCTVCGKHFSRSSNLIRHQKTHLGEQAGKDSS
Chain of UniProt Q9P2E3 (Q9P2E3 whole entry, looked up): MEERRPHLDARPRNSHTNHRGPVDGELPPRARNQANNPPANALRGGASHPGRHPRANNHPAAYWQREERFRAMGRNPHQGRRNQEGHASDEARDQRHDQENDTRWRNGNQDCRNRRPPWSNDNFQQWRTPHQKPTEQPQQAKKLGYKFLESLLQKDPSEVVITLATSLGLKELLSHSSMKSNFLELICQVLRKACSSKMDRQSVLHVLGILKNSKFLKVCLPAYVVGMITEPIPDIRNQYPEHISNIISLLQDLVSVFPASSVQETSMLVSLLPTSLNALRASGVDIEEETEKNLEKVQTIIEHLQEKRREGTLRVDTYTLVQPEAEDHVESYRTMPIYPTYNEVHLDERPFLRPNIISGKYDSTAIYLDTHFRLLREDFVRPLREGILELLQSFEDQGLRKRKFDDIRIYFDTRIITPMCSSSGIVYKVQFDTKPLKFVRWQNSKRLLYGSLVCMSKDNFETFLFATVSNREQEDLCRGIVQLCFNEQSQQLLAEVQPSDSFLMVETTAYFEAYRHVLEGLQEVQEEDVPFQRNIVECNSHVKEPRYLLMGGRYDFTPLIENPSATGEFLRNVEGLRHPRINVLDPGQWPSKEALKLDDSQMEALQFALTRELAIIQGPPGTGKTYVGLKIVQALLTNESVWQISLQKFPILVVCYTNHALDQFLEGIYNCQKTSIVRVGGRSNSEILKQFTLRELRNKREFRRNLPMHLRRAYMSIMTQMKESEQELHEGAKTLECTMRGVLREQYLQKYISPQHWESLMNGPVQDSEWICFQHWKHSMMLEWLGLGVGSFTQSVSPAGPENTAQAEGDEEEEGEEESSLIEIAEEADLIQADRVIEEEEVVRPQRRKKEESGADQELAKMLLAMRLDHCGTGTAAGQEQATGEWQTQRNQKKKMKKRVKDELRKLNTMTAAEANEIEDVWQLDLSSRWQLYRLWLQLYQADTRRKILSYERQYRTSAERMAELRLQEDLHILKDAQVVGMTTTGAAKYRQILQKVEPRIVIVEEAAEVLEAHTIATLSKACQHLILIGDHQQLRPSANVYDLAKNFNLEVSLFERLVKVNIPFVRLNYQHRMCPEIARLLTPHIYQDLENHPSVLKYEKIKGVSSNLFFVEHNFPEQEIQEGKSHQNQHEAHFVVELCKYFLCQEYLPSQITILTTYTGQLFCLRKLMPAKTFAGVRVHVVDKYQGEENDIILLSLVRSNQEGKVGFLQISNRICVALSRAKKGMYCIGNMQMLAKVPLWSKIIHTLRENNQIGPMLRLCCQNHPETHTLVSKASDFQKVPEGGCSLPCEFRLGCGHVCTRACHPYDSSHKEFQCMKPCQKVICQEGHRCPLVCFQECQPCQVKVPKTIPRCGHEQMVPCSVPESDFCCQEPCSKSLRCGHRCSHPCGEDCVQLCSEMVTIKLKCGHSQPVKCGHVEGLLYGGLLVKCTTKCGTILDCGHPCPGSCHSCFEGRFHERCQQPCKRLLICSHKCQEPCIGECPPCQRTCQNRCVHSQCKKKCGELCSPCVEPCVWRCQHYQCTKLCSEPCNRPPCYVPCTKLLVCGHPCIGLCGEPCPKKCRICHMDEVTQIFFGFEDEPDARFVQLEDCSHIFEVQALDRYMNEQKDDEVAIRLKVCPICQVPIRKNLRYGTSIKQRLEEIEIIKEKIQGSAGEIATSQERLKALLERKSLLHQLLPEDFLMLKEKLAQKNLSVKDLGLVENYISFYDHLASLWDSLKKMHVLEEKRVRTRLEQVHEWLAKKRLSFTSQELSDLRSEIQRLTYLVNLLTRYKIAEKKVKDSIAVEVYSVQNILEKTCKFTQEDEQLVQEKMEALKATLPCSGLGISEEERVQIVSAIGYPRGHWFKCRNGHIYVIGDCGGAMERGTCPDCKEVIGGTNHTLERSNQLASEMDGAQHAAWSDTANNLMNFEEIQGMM
Chain of UniProt A6NFI3 (A6NFI3 whole entry, looked up): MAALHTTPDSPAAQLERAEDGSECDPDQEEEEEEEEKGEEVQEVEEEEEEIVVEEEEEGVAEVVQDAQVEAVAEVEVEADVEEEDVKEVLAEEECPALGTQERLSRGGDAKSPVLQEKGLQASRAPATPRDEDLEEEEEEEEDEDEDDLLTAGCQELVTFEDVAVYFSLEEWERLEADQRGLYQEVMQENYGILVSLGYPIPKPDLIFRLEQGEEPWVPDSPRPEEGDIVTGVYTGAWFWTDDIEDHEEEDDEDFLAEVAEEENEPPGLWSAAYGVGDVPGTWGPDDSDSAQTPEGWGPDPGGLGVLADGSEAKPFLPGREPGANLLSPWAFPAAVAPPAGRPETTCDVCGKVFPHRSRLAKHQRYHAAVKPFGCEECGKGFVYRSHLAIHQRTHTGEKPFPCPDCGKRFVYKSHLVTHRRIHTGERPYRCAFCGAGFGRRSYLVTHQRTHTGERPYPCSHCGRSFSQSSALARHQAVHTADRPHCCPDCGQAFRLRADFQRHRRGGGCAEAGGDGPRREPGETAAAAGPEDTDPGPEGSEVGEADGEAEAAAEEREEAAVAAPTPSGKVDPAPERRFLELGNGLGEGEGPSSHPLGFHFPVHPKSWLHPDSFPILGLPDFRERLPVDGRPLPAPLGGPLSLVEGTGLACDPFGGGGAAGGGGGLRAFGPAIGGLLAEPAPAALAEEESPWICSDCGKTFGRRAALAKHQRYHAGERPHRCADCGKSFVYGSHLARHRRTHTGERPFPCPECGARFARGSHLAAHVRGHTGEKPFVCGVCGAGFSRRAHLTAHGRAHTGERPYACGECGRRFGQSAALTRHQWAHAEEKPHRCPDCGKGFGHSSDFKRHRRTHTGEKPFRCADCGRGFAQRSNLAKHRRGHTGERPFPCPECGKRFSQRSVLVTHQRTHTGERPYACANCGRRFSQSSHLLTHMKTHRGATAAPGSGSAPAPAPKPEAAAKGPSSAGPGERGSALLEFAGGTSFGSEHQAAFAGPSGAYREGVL
Chain of UniProt O43670 (O43670 whole entry, looked up): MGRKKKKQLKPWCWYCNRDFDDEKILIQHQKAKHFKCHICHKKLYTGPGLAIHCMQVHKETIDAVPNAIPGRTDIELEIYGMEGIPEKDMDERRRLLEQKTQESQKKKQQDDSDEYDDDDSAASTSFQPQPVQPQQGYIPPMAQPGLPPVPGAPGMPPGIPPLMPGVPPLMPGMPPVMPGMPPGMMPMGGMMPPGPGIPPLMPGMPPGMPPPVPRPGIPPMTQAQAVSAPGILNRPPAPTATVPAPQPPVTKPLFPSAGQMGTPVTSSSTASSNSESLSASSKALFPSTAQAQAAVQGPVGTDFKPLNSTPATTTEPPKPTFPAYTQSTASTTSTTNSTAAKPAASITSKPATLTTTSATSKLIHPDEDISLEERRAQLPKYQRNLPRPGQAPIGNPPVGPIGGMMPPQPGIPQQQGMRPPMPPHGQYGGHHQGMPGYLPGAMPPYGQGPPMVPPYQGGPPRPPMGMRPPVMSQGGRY
Chain of UniProt Q9NUD5 (Q9NUD5 whole entry, looked up): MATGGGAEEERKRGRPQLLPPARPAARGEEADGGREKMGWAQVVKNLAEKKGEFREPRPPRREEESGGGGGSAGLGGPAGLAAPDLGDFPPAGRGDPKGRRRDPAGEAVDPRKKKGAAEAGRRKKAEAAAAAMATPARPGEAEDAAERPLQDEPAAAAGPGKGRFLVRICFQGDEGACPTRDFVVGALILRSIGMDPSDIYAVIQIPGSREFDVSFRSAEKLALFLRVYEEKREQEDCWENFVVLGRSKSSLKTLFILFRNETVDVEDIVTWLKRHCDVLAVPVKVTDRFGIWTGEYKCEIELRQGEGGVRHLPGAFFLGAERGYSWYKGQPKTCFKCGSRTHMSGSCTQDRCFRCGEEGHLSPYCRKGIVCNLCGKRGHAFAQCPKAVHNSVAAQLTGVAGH

Target	probe-labelled cysteine peptide fold change (10 µM)	probe-labelled cysteine peptide fold change (50 µM)
ZNF691_Q5VV52_230_THLEPAPYICCECGK (UniProt Q5VV52)	-0.272	-0.8
ZNF316_A6NFI3_861_CADCGR (UniProt A6NFI3)	0.139	0.163
ZFYVE27_Q5T4F4_353_RYPTNNFGNCTGCSATFSVLK (UniProt Q5T4F4)	-0.247	-0.0647
ZNF280D_Q6N043_323_CFSCLK (UniProt Q6N043)	0.0838	0.233
YES1_P07947_42_YRPENTPEPVSTSVSHYGAEPTTVSPCPSSSAK (UniProt P07947)	-0.0245	-0.239
ZNF710_Q8N1W2_91_ALEEPAEEEVLEVEAACEK (UniProt Q8N1W2)	0.158	-0.171
ZCCHC3_Q9NUD5_238_REQEDCWENFVVLGR (UniProt Q9NUD5)	0.192	0.112
ZW10_O43264_568_LAPILCDGTATFVDLVPGFR (UniProt O43264)	0.117	0.00333
ZW10_O43264_588_LGTECFLAQMR (UniProt O43264)	0.647	0.508
ZNFX1_Q9P2E3_1416_CGHVEGLLYGGLLVK (UniProt Q9P2E3)	-0.0464	-0.153
ZFAND1_Q8TCF1_64_LKTDQHTSYPCSFK (UniProt Q8TCF1)	-0.0624	-0.388
XRN2_Q9H0D6_296_GKHDELADSLPCAEGEFIFLR (UniProt Q9H0D6)	0.0997	-0.0177
XRN1_Q8IZH2_16_YPCLSEVVK (UniProt Q8IZH2)	0.0639	0.0149
ZMYND8_Q9ULU4_106_EGQVLCCELCPR (UniProt Q9ULU4)	0.247	0.0715
XRN2_Q9H0D6_736_FSLDEEAILPDQIVCSPVPMLR (UniProt Q9H0D6)	0.234	0.0197
YES1_P07947_255_LTTVCPTVKPQTQGLAK (UniProt P07947)	-0.0129	-0.34
XRN2_Q9H0D6_296_HDELADSLPCAEGEFIFLR (UniProt Q9H0D6)	0.409	-0.0107
YWHAH_Q04917_97_ELETVCNDVLSLLDK (UniProt Q04917)	-0.1	-0.178
ZBTB7A_O95365_34_TQGLLCDVVILVEGR (UniProt O95365)	0.149	-0.0545
ZNF417_Q8TAU3_56_DVMLENLALISSLGCWCGSK<|>ZNF587_Q96SQ5_56_DVMLENLALISSLGCWCGSK (UniProt Q96SQ5+Q8TAU3)	0.112	0.104
ZW10_O43264_650_LGIVWQDVLPVNIYCK (UniProt O43264)	0.0783	0.0695
ZNF687_Q8N1G0_576_CSLLLHAR (UniProt Q8N1G0)	0.101	0.0491
ZNF207_O43670_54_KLYTGPGLAIHCMQVHK (UniProt O43670)	-0.6	-0.388
